Measurements: PubChem BioAssay AID540255 (Broad Institute, 2011)
Entries with a potency or affinity are not part of this list. Records with an inconclusive call do not appear. Calls of active or inactive are those of the source. The rule behind the calls is not given here.

Assay: inhibitors of control reporter signal in H4 cells – cell-based, plate reader, dry powder samples, counter-screen for prion reporter project, dose response (AID 540255)

| Compound | outcome |
| --- | --- |
| Cc1cccc(C(=O)O/N=C(\N)c2ccccn2)c1 | inactive |
| COc1ccc(N=CC2=C(O)c3ccccc3C2=O)c(OC)c1 | inactive |
